Source: PubChem BioAssay (Tox21)
Inconclusive results are not listed. Calls of active or inactive are those of the source. Unless noted, calls follow the shape of the dose curve; as a rule, active = well fitted curve in the direction sought with a large enough effect in the repeat runs; inconclusive = weak or mixed curves; inactive = no such curve, though single readings can be large; an effect the other way counts as inactive or inconclusive.

Experiments:
[1] = qHTS assay for small molecule agonists of the p53 signaling pathway (AID 651631; calls by dose curve; also: nearly all actives have a fitted effect of over 15% in size)
How it was run: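 Readout was fluorescence from the LiveBLAzer FRET substrate, applied for 2 h at room temperature after 16 h compound exposure at 37 °C. Cells were the p53RE-bla HCT-116 line, with beta-lactamase driven by p53 response elements.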

[2] = qHTS assay for small molecules that induce genotoxicity in human embryonic kidney cells expressing luciferase-tagged ATAD5 (AID 651632); also: nearly all actives have a fitted effect of over 15% in size
How it was run: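 Cells were seeded at 2,000 per well, dosed with compound, and incubated 16 hr at 37C in 5% CO2. Luciferase activity was then quantified after a 30 min room-temperature incubation with Amplite.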

[3] = qHTS assay for small molecule agonists of the p53 signaling pathway - cell viability (AID 651633; calls by dose curve; also: series mostly up to about 83 µM; nearly all actives have a fitted effect of over 30% in size)
How it was run: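 p53RE-bla cells, seeded at 4,000 per well and rested 5 h at 37 C/5% CO2, received compounds in DMSO for 16 h at 37 C. CellTiter-Glo was then added, and luminescence was read after 30 min at room temperature to gauge cytotoxicity.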

[4] = qHTS assay for small molecules that induce genotoxicity in human embryonic kidney cells expressing luciferase-tagged ATAD5 - cell viability (AID 651634; calls by dose curve; also: nearly all actives have a fitted effect of over 25% in size)
How it was run: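 Cells (HEK293T, luciferase-tagged ATAD5) are seeded at 2,000 per well, dosed with compound or DMSO vehicle, and incubated 15.5 hr at 37C and 5% CO2. CellTiter-Fluor is added for 30 min before fluorescence is measured.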

[5] = qHTS assay for small molecule disruptors of the mitochondrial membrane potential - cell viability (AID 720634; calls by dose curve;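 also: human HepG2 liver cancer cells; series mostly up to about 83 µM; nearly all actives have a fitted effect of over 20% in size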)
How it was run: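 Cytotoxicity was measured by ATP quantitation in HepG2 wells that had first been treated with compound for 1 hr and stained with m-MPI dye; CellTiter-Glo incubation was 30 min at room temperature.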

[6] = qHTS assay for small molecule disruptors of the mitochondrial membrane potential (AID 720635)
How it was run: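 HepG2 cells (2,000/well) attached overnight at 37C, then took compound for 1 hr at 37C, 5% CO2. Mito-MPS dye was added for 30 min; fluorescence was read at 490/535 nm (monomers) and 540/590 nm (aggregates).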

[7] = qHTS assay to test for compound auto fluorescence at 590 nm (red) in HepG2 cells (AID 720674)
How it was run: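 Intrinsic compound fluorescence in the red window (Ex/Em 540/590 nm) is measured in attached HepG2 cells exposed for 1 hr, DMSO vehicle as baseline, benchmarked to Rose Bengal sodium.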

[8] = qHTS assay to test for compound auto fluorescence at 535 nm (green) in HepG2 cells (AID 720675)
[9] = qHTS assay to test for compound auto fluorescence at 460 nm (blue) in HEK293 cells (AID 720678)
How it was run: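 Cells were seeded and left to adhere for 4-5 hr at 37C. Compounds were then pin-transferred. After an overnight incubation at 37C under 5% CO2, intrinsic fluorescence at 405/460 nm was measured and referenced to triamterene.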

[10] = qHTS assay to test for compound auto fluorescence at 590 nm (red) in HEK293 cells (AID 720679)
How it was run: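 Each well held 2,000 HEK293 cells in medium containing 10% dialyzed FBS. Following 4-5 hr attachment at 37C, 23 nL test compound or DMSO was added; plates sat overnight, and red fluorescence (540/590nm) was recorded.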

[11] = qHTS assay to test for compound auto fluorescence at 535 nm (green) in HEK293 cells (AID 720680)
[12] = qHTS assay to test for compound auto fluorescence at 460 nm (blue) in HEK293 cell free culture (AID 720681)
How it was run: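 Test compounds were pinned into cell-free culture medium (DMEM with 10% FBS) and fluorescence was read directly at Ex/Em 405/460 nm. Signals were expressed as fluorescence equivalents of triamterene, with DMSO vehicle as control.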

[13] = qHTS assay to test for compound auto fluorescence at 535 nm (green) in HEK293 cell free culture (AID 720682)
How it was run: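 Compounds were pin-transferred into cell-free DMEM with 10% FBS, and green fluorescence was read at excitation 485 nm and emission 535 nm. Intensities were expressed as fluorescein-equivalent values.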

[14] = qHTS assay to test for compound auto fluorescence at 590 nm (red) in HEK293 cell free culture (AID 720683)
How it was run: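 Tox21 10K library compounds were pinned into cell-free DMEM with 10% FBS and fluorescence was read at excitation 540 nm. Activity is expressed as Rose Bengal sodium equivalency.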

[15] = qHTS assay to test for compound auto fluorescence at 590 nm (red) in HepG2 cell free culture (AID 720684)
How it was run: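 Ex 540 / Em 590 nm read of compound in cell-free MEM (10% FBS). Rose Bengal sodium reference.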

[16] = qHTS assay to test for compound auto fluorescence at 460 nm (blue) in HepG2 cell free culture (AID 720685)
How it was run: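 Cell-free plates of MEM plus 10% FBS received 23 nL compound or DMSO vehicle; blue-channel (405/460 nm) intensity scored against triamterene as reference fluorophore.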

[17] = qHTS assay to test for compound auto fluorescence at 535 nm (green) in HepG2 cell free culture (AID 720686)
[18] = qHTS assay to test for compound auto fluorescence at 460 nm (blue) in HepG2 cells (AID 720687)
How it was run: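 Cells (2,000/well in MEM with 10% FBS) attached overnight at 37 C, then were exposed to compound or DMSO for 1 hr at 37 C, 5% CO2. Fluorescence read at Ex/Em 405/460 nm, expressed as triamterene-equivalent signal.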

[19] = target: Glucocorticoid receptor (Homo sapiens) (UniProt P04150); assay: qHTS assay to identify small molecule agonists of the glucocorticoid receptor (GR) signaling pathway (AID 720691; active = well fitted activation curve with a large enough effect in the signal ratio in the repeat runs, not every such curve was filed as active; the % refers to the signal ratio)
Glucocorticoid receptor (Homo sapiens), sequence (P04150 whole entry, looked up): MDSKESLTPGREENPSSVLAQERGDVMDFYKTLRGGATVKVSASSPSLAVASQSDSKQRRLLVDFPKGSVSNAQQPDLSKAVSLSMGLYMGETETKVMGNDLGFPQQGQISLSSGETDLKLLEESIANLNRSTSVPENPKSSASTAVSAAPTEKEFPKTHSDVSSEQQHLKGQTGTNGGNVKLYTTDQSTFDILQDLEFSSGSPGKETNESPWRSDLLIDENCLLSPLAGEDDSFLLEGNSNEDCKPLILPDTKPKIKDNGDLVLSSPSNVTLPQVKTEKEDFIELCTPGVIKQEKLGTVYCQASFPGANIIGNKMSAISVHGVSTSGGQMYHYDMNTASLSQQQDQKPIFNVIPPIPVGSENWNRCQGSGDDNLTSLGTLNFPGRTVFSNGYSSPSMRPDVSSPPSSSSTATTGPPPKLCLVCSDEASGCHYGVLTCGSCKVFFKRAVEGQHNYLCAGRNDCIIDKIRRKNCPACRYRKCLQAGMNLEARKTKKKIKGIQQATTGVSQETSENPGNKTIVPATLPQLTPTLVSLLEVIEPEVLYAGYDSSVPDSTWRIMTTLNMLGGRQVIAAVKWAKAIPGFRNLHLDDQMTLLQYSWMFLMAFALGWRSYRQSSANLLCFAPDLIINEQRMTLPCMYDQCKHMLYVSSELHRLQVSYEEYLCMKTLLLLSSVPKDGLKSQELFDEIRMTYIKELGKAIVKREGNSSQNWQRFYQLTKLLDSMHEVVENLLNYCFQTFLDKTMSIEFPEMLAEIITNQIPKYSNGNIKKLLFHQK
How it was run: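 Steps: seed GR-bla HeLa cells, incubate 4 h at 37 C/5% CO2; pin-transfer DMSO-dissolved compounds; incubate 18 h at 37 C; add LiveBLAzer B/G FRET substrate; after 2 h at room temperature, measure fluorescence.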

[20] = target: Glucocorticoid receptor (Homo sapiens) (UniProt P04150); assay: qHTS assay to identify small molecule antagonists of the glucocorticoid receptor (GR) signaling pathway (AID 720692; active = well fitted inhibition curve with a large enough effect in the signal ratio in the repeat runs, not every such curve was filed as active; the % refers to the signal ratio)
How it was run: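 Antagonism was scored as loss of dexamethasone-driven (5 nM final) reporter signal in HeLa cells bearing a glucocorticoid response element–beta-lactamase construct, after 18 h compound exposure at 37 C and 2 h FRET substrate loading.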

Measured: Potency

N[C@@H](CSCCCO)C(=O)O
not listed: [18] | [19] | [20]
inactive: all other assays above

CCCSSCCC
not listed: [20]
inactive: all other assays above

CSc1cnccn1
not listed: [19] | [20]
inactive: all other assays above

CC(C)=CCC[C@@](C)(O)[C@H]1CC=C(C)CC1
inactive: all assays above

CCCCCCCCCOC(=O)c1ccccc1C(=O)OCCCCCCCCC
not listed: [20]
inactive: all other assays above

O=C(NCN1CCOCC1)c1cnccn1
inactive: all assays above

CNCCS(=O)(=O)O
inactive: all assays above

CCCCCCCCCCOC(C)=O
inactive: all assays above

C#CCN[C@@H]1CCc2ccccc21
not listed: [19] | [20]
inactive: all other assays above

CCCCSCCCC
inactive: all assays above

CC(=O)CCc1ccc(OC(C)=O)cc1
inactive: all assays above

CC(=O)C(C)O (configuration not stated)
not listed: [19] | [20]
inactive: all other assays above

O=C(CN1CCNCC1)NC1CCCCC1
inactive: all assays above

Cc1cc(-c2ccccc2)nnc1NCCN1CCOCC1
not listed: [19] | [20]
inactive: all other assays above
